# For part of these data: Potency and affinity values are given separately.
# Assays:
# Design in all cases: scale not given: direction of the effect not stated beside the values
# [1] = target: Protein translocase subunit SecA (Escherichia coli (strain K12)) (UniProt P10408); assay: Assay to Identify E. coli SecA ATPase Inhibitors; format: functional; details: 30 µM
# [2] = target: T1, Ubiquitin-activating enzyme e1, putative (Leishmania donovani (strain BPK282A1)) (UniProt E9BSI1); assay: Leishmania donovani Ubiquitin Activating Enzyme (LdE1); format: functional; details: 30 µM
# T1 sequence (whole entry): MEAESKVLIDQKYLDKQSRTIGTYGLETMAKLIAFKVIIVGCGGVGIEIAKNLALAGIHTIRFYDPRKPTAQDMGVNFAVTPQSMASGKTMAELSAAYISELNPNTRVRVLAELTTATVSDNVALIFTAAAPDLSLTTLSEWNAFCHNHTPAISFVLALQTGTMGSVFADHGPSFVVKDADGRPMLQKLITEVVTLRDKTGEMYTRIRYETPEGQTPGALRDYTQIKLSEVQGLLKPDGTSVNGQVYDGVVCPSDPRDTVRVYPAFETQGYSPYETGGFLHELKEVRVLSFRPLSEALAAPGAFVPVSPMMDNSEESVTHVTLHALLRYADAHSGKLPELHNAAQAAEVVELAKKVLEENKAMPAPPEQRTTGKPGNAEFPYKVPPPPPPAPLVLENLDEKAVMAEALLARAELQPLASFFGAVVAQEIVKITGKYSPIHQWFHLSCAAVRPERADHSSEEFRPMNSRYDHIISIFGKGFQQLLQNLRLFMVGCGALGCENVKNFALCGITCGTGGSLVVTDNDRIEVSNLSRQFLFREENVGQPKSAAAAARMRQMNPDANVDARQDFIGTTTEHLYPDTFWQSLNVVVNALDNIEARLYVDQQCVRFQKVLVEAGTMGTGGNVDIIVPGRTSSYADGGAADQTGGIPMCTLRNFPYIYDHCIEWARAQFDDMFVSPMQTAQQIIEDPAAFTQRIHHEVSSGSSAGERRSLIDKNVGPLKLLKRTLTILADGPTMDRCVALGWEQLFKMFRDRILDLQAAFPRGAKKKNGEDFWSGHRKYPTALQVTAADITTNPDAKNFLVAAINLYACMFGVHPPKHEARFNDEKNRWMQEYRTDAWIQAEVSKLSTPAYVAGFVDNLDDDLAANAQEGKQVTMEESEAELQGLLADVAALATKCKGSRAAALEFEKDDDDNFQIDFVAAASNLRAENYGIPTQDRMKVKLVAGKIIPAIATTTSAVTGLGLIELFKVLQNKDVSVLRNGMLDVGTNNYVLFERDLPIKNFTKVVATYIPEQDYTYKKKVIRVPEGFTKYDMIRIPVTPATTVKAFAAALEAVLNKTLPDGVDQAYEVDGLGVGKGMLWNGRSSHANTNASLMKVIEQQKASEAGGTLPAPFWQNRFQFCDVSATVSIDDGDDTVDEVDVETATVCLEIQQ
# [3] = target: AMP-activated protein kinase, AMPK (Homo sapiens) (UniProt P54646+O43741+P54619+Q9UGJ0+Q9Y478+Q13131+Q9UGI9); assay: AMP-dependent Kinase enzyme assay. An in vitro enzyme assay that detects ADP turnover that is directly proportional to AMPK activity. This uses naive AMPK that is activated during the assay with MK-8722; format: functional; details: 30 µM
# [4] = target: Sialic acid-binding Ig-like lectin 9 (Homo sapiens) (UniProt Q9Y336); assay: Hs-Siglec9 ALPHAscreen SOP 20170721; details: 10 µM
# Trypanosoma cruzi = assay: Trypanosoma cruzi phosphomannomutase and mannose-1-phosphate guanylyltransferase assay; format: functional; details: 10 µM
# [5] = target: T2, Arginase-2, mitochondrial (Homo sapiens) (UniProt P78540); assay: in vitro enzyme assay to detect the production of urea directly proportional to the activity of Arginase II; format: functional; details: 33.3 µM; note: in the data most compounds retested in dose-response had high values
# T2 sequence (whole entry): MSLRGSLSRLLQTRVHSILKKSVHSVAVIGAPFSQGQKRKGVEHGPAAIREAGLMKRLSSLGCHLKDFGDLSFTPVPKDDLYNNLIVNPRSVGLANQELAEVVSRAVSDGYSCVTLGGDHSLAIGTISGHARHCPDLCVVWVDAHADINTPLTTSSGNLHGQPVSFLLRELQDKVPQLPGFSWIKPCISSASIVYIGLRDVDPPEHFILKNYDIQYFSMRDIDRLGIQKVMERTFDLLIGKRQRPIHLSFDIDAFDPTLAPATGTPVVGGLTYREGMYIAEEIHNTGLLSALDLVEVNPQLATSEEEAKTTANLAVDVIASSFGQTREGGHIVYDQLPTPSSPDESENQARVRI
# [6] = target: T3, Proteasome subunit beta (Trypanosoma cruzi) (UniProt O96673); assay: Trypanosoma cruzi proteasome chymotrypsin-like activity (TcProtChymo) assay.; note: in the data most compounds retested in dose-response had high values; format: functional; details: 9.37 µM
# T3 sequence (whole entry): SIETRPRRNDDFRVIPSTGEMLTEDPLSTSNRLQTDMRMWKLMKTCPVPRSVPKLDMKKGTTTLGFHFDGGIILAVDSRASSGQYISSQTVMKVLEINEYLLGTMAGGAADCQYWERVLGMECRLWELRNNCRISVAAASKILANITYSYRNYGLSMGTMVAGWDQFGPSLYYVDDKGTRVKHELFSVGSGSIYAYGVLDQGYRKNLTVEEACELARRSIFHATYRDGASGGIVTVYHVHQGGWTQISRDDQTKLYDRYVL
# Homo sapiens = species: Homo sapiens; assay: To identify inhibition of the IFN signalling (Jak-Stat) pathway via expression of an eGFP reporter gene under the control of an IFN-stimulated response element (ISRE) containing MxA promoter.; format: functional; details: 30 µM
# [7] = target: T4, Tyrosyl-tRNA synthetase, putative (Trypanosoma cruzi (strain CL Brener)) (UniProt Q4DSP6); assay: Trypanosoma cruzi tyrosyl tRNA synthetase (TcYRS) _High Tyrosine SOP; format: functional; details: 30 µM; note: in the data most compounds retested in dose-response had high values
# T4 sequence (whole entry): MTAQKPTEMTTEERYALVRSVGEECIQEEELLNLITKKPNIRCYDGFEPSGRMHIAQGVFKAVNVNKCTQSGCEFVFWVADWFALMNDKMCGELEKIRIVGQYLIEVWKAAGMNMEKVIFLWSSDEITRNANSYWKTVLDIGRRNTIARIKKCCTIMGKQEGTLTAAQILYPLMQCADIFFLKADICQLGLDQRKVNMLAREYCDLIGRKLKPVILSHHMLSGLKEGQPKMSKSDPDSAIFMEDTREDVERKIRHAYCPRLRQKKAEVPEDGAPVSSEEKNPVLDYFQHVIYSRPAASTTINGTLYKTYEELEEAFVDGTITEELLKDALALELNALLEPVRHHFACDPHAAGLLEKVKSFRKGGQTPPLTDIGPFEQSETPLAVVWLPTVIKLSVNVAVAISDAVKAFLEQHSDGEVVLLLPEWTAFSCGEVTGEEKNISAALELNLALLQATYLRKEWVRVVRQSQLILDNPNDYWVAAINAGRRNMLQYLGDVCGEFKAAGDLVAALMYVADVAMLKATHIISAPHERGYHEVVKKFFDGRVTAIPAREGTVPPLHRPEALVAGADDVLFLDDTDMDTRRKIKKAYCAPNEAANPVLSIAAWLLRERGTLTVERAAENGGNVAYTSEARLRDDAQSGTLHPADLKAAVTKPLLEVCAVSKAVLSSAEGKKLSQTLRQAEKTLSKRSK
# [8] = target: T4, Tyrosyl-tRNA synthetase, putative (Trypanosoma cruzi (strain CL Brener)); assay: Trypanosoma cruzi tyrosyl tRNA synthetase (TcYRS) SOP; format: functional; details: 30 µM
# [9] = target: Chromo domain-containing protein 1 (Saccharomyces cerevisiae (strain ATCC 204508 / S288c) (Baker's yeast)) (UniProt P32657); assay: ScCHD-1 Enzyme Inhibition Assay; format: functional; details: 30 µM; note: in the data most compounds retested in dose-response had high values
# Chain of Chromo domain-containing protein 1 (Saccharomyces cerevisiae (strain ATCC 204508 / S288c) (Baker's yeast)) (P32657 whole entry, the tested form may be a part): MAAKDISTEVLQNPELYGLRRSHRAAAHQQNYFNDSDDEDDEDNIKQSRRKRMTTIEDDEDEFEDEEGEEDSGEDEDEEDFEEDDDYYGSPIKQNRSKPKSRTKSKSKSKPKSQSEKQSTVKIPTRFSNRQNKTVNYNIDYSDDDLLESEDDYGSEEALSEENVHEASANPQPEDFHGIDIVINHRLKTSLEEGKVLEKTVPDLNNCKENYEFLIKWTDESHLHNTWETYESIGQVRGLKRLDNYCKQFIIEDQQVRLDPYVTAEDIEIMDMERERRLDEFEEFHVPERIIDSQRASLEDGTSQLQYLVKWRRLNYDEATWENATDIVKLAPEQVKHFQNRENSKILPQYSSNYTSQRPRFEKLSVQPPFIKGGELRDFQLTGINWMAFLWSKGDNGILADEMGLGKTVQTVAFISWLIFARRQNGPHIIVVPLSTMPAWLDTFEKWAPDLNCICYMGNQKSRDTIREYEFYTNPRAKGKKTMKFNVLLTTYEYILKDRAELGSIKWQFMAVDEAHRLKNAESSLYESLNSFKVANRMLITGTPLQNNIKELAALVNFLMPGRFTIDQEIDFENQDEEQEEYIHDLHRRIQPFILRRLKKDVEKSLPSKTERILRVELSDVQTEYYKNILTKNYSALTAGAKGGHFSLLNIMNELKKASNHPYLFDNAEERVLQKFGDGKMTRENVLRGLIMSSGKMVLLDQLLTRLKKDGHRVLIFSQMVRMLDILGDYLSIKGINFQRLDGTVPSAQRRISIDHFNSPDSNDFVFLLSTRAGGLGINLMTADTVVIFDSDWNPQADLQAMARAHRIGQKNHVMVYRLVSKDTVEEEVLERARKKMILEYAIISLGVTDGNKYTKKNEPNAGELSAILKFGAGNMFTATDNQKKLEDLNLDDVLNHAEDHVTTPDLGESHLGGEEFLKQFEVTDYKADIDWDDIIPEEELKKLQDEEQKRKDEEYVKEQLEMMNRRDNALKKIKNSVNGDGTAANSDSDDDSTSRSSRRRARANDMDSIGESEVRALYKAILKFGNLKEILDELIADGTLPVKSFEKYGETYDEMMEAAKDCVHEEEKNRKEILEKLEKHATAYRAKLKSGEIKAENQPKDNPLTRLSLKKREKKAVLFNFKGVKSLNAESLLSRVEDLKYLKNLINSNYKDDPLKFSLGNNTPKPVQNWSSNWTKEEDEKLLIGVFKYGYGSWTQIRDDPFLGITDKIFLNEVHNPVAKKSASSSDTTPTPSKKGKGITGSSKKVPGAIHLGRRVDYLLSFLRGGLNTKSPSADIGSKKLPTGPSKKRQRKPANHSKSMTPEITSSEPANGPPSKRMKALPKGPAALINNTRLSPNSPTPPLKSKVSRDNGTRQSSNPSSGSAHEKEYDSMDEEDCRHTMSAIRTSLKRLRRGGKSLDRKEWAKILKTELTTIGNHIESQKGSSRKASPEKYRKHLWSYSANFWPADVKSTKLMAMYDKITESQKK
# Chain of Sialic acid-binding Ig-like lectin 9 (Homo sapiens) (Q9Y336 whole entry): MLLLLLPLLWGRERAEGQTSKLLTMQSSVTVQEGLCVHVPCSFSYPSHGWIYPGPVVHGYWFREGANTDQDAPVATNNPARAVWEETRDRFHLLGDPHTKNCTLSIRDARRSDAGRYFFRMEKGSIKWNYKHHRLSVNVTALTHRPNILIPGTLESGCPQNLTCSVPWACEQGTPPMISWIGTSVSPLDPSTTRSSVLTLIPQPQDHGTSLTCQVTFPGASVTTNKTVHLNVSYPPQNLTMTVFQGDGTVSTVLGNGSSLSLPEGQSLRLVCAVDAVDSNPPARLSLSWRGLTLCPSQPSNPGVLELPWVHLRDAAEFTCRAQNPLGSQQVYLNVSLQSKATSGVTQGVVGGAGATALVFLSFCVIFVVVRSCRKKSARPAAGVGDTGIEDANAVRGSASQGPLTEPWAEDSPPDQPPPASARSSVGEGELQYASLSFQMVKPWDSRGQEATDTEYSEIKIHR
# Chain of Protein translocase subunit SecA (Escherichia coli (strain K12)) (P10408 whole entry): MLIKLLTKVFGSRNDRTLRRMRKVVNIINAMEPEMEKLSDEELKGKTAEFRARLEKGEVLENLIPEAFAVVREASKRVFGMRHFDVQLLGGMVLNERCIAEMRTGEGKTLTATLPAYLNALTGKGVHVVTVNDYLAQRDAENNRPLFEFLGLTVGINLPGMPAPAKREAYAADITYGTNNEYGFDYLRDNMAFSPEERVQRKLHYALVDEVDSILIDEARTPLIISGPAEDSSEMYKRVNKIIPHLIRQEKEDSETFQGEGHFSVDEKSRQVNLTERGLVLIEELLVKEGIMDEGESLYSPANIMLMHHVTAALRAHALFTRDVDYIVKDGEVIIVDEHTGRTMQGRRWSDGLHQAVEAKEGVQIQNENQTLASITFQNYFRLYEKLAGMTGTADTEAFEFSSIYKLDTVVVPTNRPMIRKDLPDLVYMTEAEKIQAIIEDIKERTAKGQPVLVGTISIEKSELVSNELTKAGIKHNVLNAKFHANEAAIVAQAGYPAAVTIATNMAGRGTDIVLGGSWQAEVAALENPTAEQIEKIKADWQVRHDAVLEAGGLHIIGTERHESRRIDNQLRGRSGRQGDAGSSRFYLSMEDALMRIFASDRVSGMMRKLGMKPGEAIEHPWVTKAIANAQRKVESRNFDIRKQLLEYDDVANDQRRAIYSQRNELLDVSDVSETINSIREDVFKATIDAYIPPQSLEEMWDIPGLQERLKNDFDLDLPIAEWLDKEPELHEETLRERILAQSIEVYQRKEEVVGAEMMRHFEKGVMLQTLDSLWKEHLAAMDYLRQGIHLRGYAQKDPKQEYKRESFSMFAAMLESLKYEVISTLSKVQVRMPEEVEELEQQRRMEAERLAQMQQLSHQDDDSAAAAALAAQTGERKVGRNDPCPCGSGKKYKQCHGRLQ
SMILES,Percent Effect [1] [%],Percent Effect [2] [%],Percent Effect [3] [%],Percent Effect [4] [%],Percent Effect (Trypanosoma cruzi) [%],Percent Effect [5] [%],Percent Effect [6] [%],Percent Effect (Homo sapiens) [%],Percent Effect [7] [%],Percent Effect [8] [%],Percent Effect [9] [%]
O=C(N1CCCC1)N1Cc2nccn2CC(CN2CCCC2)C1 (stereo unspecified),0.719,5.41,7.93,-1.18,-5.77,-0.955,25.8,-2.41,-1.08,10.3,-2.63
CC(=O)N1CCC2(CC1)COCCN2Cc1ccc(F)cc1,-4.99,8.11,4.11,-8.39,-4.2,-0.955,18.1,-2.37,-1.08,7.69,-1.77
Nc1nc2c(c(=O)[nH]1)CCN(C(=O)c1cccc3nccnc13)C2,-2.43,10.4,-11.5,9.88,2.46,-12.4,20.6,-5.63,4.3,8.64,-0.6
Cc1ccoc1-c1nnc(CNCC2CCCN2c2cccnn2)o1 (stereo unspecified),-6.58,0,-0.825,2.96,1.98,-0.798,9.33,6.87,9.38,13.6,1.55
Cn1cc(N2CCC(NC(=O)c3c(F)cccc3F)C2=O)cn1 (stereo unspecified),-7.01,-2.7,0.96,-8.23,-1.66,-0.744,0.258,-14.2,0,1.24,0.00639
Cn1cccc1C(=O)N1CCc2ncnc(N3CCCC3)c2CC1,-4.32,5.33,8.28,2.39,4.13,-4.43,-0.264,8.45,5.32,11.5,-2.07
Fc1ccc(CN2CCO[C@H]3[C@H](OCCN4CCCC4)CC[C@@H]32)cc1,7.01,10.7,5.78,7.14,-4.05,-51.1,12.8,-9.42,5.21,12.5,-3.68
CN(Cc1nc(N)c2ccccc2n1)C1CCCN(c2cccnn2)C1 (stereo unspecified),-4.12,-5.2,-10.2,5.86,7.49,-1.07,13.3,-0.131,9.71,14.6,-9.67
Cc1nc(CN2CCOC(CNc3cccnn3)C2)cs1 (stereo unspecified),0.542,-8.11,-13.4,10.4,3.87,-2.81,20.2,3.75,14.3,6.17,-6.92
COc1c(CNC2CCN(c3ncccn3)CC2)c(C(C)C)nn1C,-4.79,10.5,4.83,-4.46,-6.26,7.55,2.79,-4.77,6.4,16.1,-4.31
Cc1cc(C)cc(-c2ccc(CC3(C(=O)O)CCOCC3)cc2)c1,-8.77,-4.05,12.1,-1.64,-3.95,-3.48,1.25,18,-20.4,-37.7,-2.15
COc1ccc(C(CNC(=O)Nc2cn[nH]c2)N2CCOCC2)cc1 (stereo unspecified),-3.98,7.79,3.92,0.747,4.8,1.05,15,-2.67,10.5,25.9,-20.4
CCN1CCN(C2CCN(Cc3nnc(C(C)(C)C)o3)CC2)C1=O,-4.08,13,7.53,-0.00786,0.686,1.05,10.3,4.76,7.62,14.1,-21.7
CCc1noc(CN2CCCC2c2noc(C3CC3)n2)n1 (stereo unspecified),0.214,21.6,-11.2,-6.88,3.68,-10,12.8,19.7,9.36,18.5,-9.57
COCCN1C(=O)[C@]2(CC[C@@H]3CN(C(=O)NC4CCCC4)C[C@@H]32)N=C1C,-2.35,8,-3.34,5.66,4.83,-52.5,6.84,-7.18,-7.29,10,-9.58
CSc1nccn1-c1cccc(C(=O)NCCCN2CCOCC2)c1,-3.34,18.4,0.67,-6.16,1.21,-2.52,16.5,5.76,7.39,18.5,-4.95
Cn1cc(C2CCCN2C(=O)Cc2n[nH]c3ccccc23)cn1 (stereo unspecified),-3.26,22.8,4.87,-9.88,6.33,0.76,13,7.84,6.4,21.5,-11.7
CN(C)c1ncc(CN2CCC(c3nnsc3S(C)(=O)=O)CC2)cn1,-2.31,-1.35,11.6,-0.17,-3.36,0.232,4.37,12.1,3.23,1.3,-9.61
CCN1CCN(S(=O)(=O)c2cc(C)c(Cl)cc2Cl)CC1,-6.87,-2.6,4.8,4.35,-2.85,1.38,-0.166,13.9,-3.23,-6.17,4.8
CC1CCCN(CCNC(=O)c2cncnc2C(C)C)C1 (stereo unspecified),-2.89,6.94,-1.93,-5.17,-4.96,0.442,8.25,-15.9,4.21,12.8,-3.15
CC(=O)N1CCCC1C(=O)NCCOc1cc(C)cc(C)c1 (stereo unspecified),-7.33,7.79,-4.76,10.6,3.37,-5.34,-7.43,-4.36,6.8,12.2,-4.02

# From ChEMBL document CHEMBL3988442, “University of Dundee, Small-Polar-MMV Screening Library” (2021)
